Assay results taken from ChEMBL document CHEMBL4513216, “Probing the Open Global Health Chemical Diversity Library for Multistage-Active Starting Points for Next-Generation Antimalarials” (ACS Infect Dis, 2020).
About 8,600 (12%) of roughly 69,000 compounds showed an effect of 50% or more. The list comes from a sample in which strong results are over-represented; it also holds similar structures and randomly drawn compounds.

system: Plasmodium berghei; assay: Screen against P. berghei liver stage (PbLuc), transformed with Luciferase, at 10uM; assay type: functional, HepG2; details: tested at 10 uM

SMILES	INHIBITION [%]
O=C(O)CCn1nc(C(F)(F)F)c(Cl)c1C1CC1	31.7
Cc1ccc(CN(CCN(C)C)C(=O)Nc2cc(C(N)=O)ccc2C)s1	19.2
CCN(Cc1ccc2c(c1)OCO2)C(=O)NC(C)Cn1ccnc1 (stereo unspecified)	26.4
O=C(NCc1nncn1C1CCCCC1)C1COc2ccccc2C1 (stereo unspecified)	32.4
COc1ccc(CNc2cccnc2-n2cccn2)cc1OC	23.9
CS(=O)(=O)NC1CCCN(C(=O)COCc2ccccc2)C1 (stereo unspecified)	-75.98
COc1ccc(OC)c(C(=O)N2C[C@@H]3CC[C@H]2CN(C)C3)c1	9.56
CNc1cc(C(=O)NCCC2=CSC3=NCCCN23)ccn1	50.3
Cc1cc(-c2cnc(C)nc2CN(C)C(=O)c2cc(C3CC3)on2)on1	-18.9
COc1ccnc(N2CCN(C(=O)c3ccn(C)c(=O)c3)CC2)n1	-21.8
Cc1cc(CNS(C)(=O)=O)ccc1N(C)C	25.5
CC(C)NC(=O)CC1COC2(CCN(Cc3cccnc3)CC2)C1 (stereo unspecified)	13.7
Cc1ccc(N2CCC3(CC2)CCN(C2CCOCC2)CC3)nn1	58.7
CC(C)CC(=O)N1CCN(C(=O)NC(C)C)CC2(CC(=O)N(C)C2)C1 (stereo unspecified)	34.4
O=C(Cc1ccccc1)N1CCC2(CC1)COCCN2CC1CC1	6.6
Cc1ccc(S(=O)(=O)N2Cc3c(CN(C)C)nn(C)c3C2)cc1	0.542
c1cc(CNCc2ccnc(N3CCOCC3)c2)c2c(c1)OCCCO2	26.4
CS(=O)(=O)NCCC1CCCCN1C(=O)NCc1ccccn1 (stereo unspecified)	4.13
Clc1ccc2cccnc2c1CN1CCCC1Cn1cncn1 (stereo unspecified)	66.2
Fc1cnc(N2CCCC3(CN(Cc4ccncc4)CCO3)C2)nc1 (stereo unspecified)	1.71
O=C(NC1CC1)[C@@H]1CCO[C@@H]2CCN(C3CCCC3)C[C@H]21	3.25
Cc1cncc(NC(=O)c2ccc(CN3CC[C@H](O)C3)cc2)c1	87.5
O=C(NCc1ccccn1)[C@@H]1COC[C@H]2CN(C3CCC3)C[C@H]21	26.4
Cc1ccc(NC2CCCN(C3Cc4ccccc4C3)C2)nn1 (stereo unspecified)	34.9
COc1ccccc1C1(CNc2cn[nH]c(=O)c2Cl)CCOCC1	-9.69
CN1CCOC(CN(C(=O)CC2CCCC2)c2nccs2)C1 (stereo unspecified)	55.5

SMILES	INHIBITION [%]
Cc1cc(=O)[nH]c(-n2nc(-c3cccs3)cc2N)n1	20.9
CC(C)(C)c1nnc2n1C(C(=O)N1CCN(c3ncccn3)CC1)CC2 (stereo unspecified)	14.3
Cc1ccccc1N1CC2(CCN(Cc3nccn3C)C2)CC1=O (stereo unspecified)	25.2
Cc1ccc(CN2CCCC3(CCN(S(C)(=O)=O)C3)C2)o1 (stereo unspecified)	22.7
Cc1ncc(CN(C)C(=O)Nc2cccc(CN3CCOC3=O)c2)s1	52.8
CC(C)(C)C(=O)NCC(=O)NCCc1nc(C(F)(F)F)cs1	15
CCSCCOC(=O)CCCc1ccc2c(c1)CC(=O)N2	54.9
O=C(CNc1cc(F)ccc1OCC1CCCO1)N1CCOCC1 (stereo unspecified)	19.5
O=C(Cc1ccccn1)N1CCc2ncnc(NC3CCC3)c2CC1	38.5
Cc1nn(C)cc1CN1CCc2nc3sccc3c(=O)n2CC1	30.5
CC(C)=CCN1C(=O)[C@@H]2CC[C@H]1CN(c1ncccc1F)C2	12.7
CCN1CCN(CCCNC(=O)NC(C)c2nncn2C)CC1 (stereo unspecified)	40
O=C(c1ccncn1)N1CCC[C@]2(C[C@@H](OCc3ccccn3)CO2)C1	43.9
O=C(c1cccs1)N1CCCC2(COCCN(c3cccnc3)C2)C1 (stereo unspecified)	67.2
Cc1nc(CN2CCOC(Cn3cccn3)C2)nc2ccccc12 (stereo unspecified)	-31.8
Fc1cccc(O[C@@H]2C[C@H]3CN(Cc4ccccn4)CCN3C2)c1	85.4
Cc1ccc(OCC(=O)N2CCCC(n3nc(C)nc3C)C2)cc1 (stereo unspecified)	25.1
CCCN1CCC(CC(=O)N(C)CC(=O)c2ccc(O)cc2)CC1	56.1
COc1ccc(-c2cc(C3(O)CCN(C)CC3)on2)cc1	19.3
c1cnc(NCc2nnn3c2CN(CC2CC2)CCC3)nc1	10.6
O=C1CSCN1CC(=O)N1CCCC1c1nc2ccccc2s1 (stereo unspecified)	32.3
Cn1nc(Cn2ccnc2)c2c1CN(c1nccs1)C2	3.88
CCNc1nc2cn(-c3ccc(Cl)cc3)c(=O)c-2c[nH]1	-64.5
CCC(NC(=O)C1CCN(S(=O)(=O)N(C)C)CC1)c1ccc(C)c(C)c1 (stereo unspecified)	21.8
Cc1nccc(C2CCCN(C(=O)c3cncnc3)C2)n1 (stereo unspecified)	-38.3
Cc1cc(CN2C[C@@H]3CN(C(=O)c4cccn4C)CCO[C@@H]3C2)no1	89.3

SMILES	INHIBITION [%]
CC(C)NC(=O)CCN1CCC(C(=O)c2cc(F)ccc2F)CC1	69.3
O=C(c1ccc(F)cc1)N1CC[C@H]2[C@H]1CCN2CC1CCOCC1	64.9
CCC(NC(=O)C1CC1)c1ccccc1OCC(=O)N1CCCC1 (stereo unspecified)	9.47
Cc1ccccc1CCCN(C)S(C)(=O)=O	24.2
COc1ccc(Oc2ncccc2C(N)=O)cc1CN1CCCC1	51.2
CCn1cc(NC(=O)C2CCN(CC(=O)NC3CCCC3)CC2)cn1	-10.6
O=C(c1cc(=O)[nH]c(=O)[nH]1)N1CCCCC1c1ccc(F)cc1 (stereo unspecified)	30.1
CN1CCC(NCC(O)c2cccc(OCc3ccccc3)c2)CC1 (stereo unspecified)	14.9
Cc1cc(CN(CCO)Cc2cc(Br)ccc2F)no1	37.8
Cc1nc(C)n(CC2CCCN(Cc3cc(C#N)ccc3F)C2)n1 (stereo unspecified)	-2.53
CC(C)Nc1nc2c(c(NC3CC3)n1)CCN(C1CCOCC1)CC2	23.1
Cc1noc(NC(=O)c2ccc(C)c(F)c2)n1	59
CCn1cc(NC(=O)C2CCC(=O)N2Cc2ccco2)cn1 (stereo unspecified)	20.4
Cc1nc(C)n(CC2CCCN(CCc3ccncc3)C2)n1 (stereo unspecified)	24
Cc1cc(COC(=O)[C@@H]2Cc3ccccc3CN2S(C)(=O)=O)no1	5.91
O=C(COCC(F)(F)F)N1CCCC(n2cccn2)C1 (stereo unspecified)	39.5
O=C(CSCc1ccncc1)NCc1csc(Br)c1	43.2
COCCNC(=O)Cn1nc(C(C)C)c2cnn(C(C)(C)C)c2c1=O	-7.35
CCOc1ccc(CN2CC[C@@H]3CC[C@H](C2)N3)cc1CO	31.2
COc1ccc(CCC(=O)N(C(C)C)C2CCOCC2)cc1	-42.1
Cn1cc(CN2C[C@@H]3COC[C@]3(C(=O)NCCc3ccccc3)C2)cn1	32.2
CCCn1nccc1NC(=O)CN1CCC[C@H]1CO	-72.2
Cn1ccnc1CN1CCN(Cc2noc(C3CC3)n2)CC1	-15.5
CC(=O)N1[C@H](Cn2cncn2)C[C@@H]2CN(Cc3cccnc3)CC[C@@H]21	35.4
COc1ccc2cc(C3CN(C(=O)N(C)C)CCO3)ccc2c1 (stereo unspecified)	85.4
CN(C)C(=O)COC[C@]12COC[C@H]1CN(CCc1ccccc1)C2	24.3

SMILES	INHIBITION [%]
CC(=O)N[C@@H]1CN(C2CCN(c3ccccc3F)CC2)C[C@H]1C(C)C	14.8
CCCSc1ncccc1C(=O)NCc1ccc(S(N)(=O)=O)cc1	-7.29
c1cnn(CCCO[C@@H]2CN(C3CCOCC3)[C@@H]3CCCO[C@@H]32)c1	-40.9
O=C(c1cccnc1)N1CCc2ncnc(N3CCOCC3)c2CC1	41.6
CCN1CCC2(CC1)NC(=O)c1cc(Br)ccc1-n1nnnc12	33.3
Cc1nn(C)c(Cl)c1C(=O)NCC(c1ccsc1)N(C)C (stereo unspecified)	36.4
Cc1nc(C(C)C)sc1C(=O)NCCNc1ncccc1C#N	-29.1
COc1nn(C)cc1C(=O)N1CCC(C)CC1	49.9
O=C(Cn1ncc2c(c1=O)CCCC2)Nc1cccc2[nH]ccc12	30.2
O=C(NCCC(=O)N1CCCc2ccccc21)c1c(F)cccc1F	-57.4
Cc1nc(C(=O)N2C[C@@H]3CN(S(C)(=O)=O)CCO[C@@H]3C2)cs1	58.5
CC(=O)N1CCCN(C(=O)CN(C)c2ccc(Cl)cn2)CC1	22.8
CC(C)CCC(=O)NCC(=O)N1CCCCCC1c1ccco1 (stereo unspecified)	19.3
Cc1ccc(CN2CCc3onc(COc4cccnc4)c3C2)s1	27.6
COc1ccc2c(c1)CCCN(C(C)C(=O)NC(N)=O)C2 (stereo unspecified)	1.79
Cc1cccc2c(CCNC(=O)NCC[S+](C)[O-])c[nH]c12 (stereo unspecified)	26.4
Cc1occc1C(=O)NCc1cccnc1N(C)C	33.15
CCN(C)c1ncnc2c1CCN(C(=O)c1cnccn1)CC2	-66
Cc1cccc(CC(=O)Nc2cnn(C3CCOC3)c2)c1 (stereo unspecified)	-13.6
O=C(c1cccnc1)N1C[C@H]2CC[C@@H](C1)N(Cc1cc(F)ccc1F)C2	19.2
COCCN1CCCc2sc(C(=O)N3CCCN(C)CC3)nc21	5.36
Cc1nc2c(c(NCC(c3cccnc3)N3CCOCC3)n1)CCNC2 (stereo unspecified)	18.2
CC(=O)NCC1CCN(Cc2nc(C3CC3)no2)CC1	57.5
